miR-122 sensor – miR-122 inhibition in Huh7 cells; 340,000 compounds, 0.3% hits; Huh7 miR-122 Renilla luciferase sensor, 48 h; neutral wells = 0, positive control = 100; activation (reporter increase), % at 12.5 µM;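 active = mean replicate activation score at least 90 and every replicate individually at or above 90; inconclusive = only one of the two criteria met; inactive = neither criterion met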;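 note: higher luciferase means less miR-122 activity so hits act as miR-122 inhibitors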
EWS-Fli block – blocks EWS/Fli oncoprotein-driven transcription | A673 NR0B1-luciferase reporter, viability-normalised | inhibition, % at 12.6 µM | 350,000 compounds, 0.67% hits;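 active = mean inhibition of at least 50% after viability correction, with every replicate also passing that limit; inconclusive = mean reaches 50% but only one of two replicates passes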;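 note: firefly luciferase signal divided by Alamar Blue viability fluorescence both relative to DMSO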
Env fusion inh – HIV envelope-mediated fusion inhibition. HeLa-JRFL Env/CEM21 cell fusion, luciferase. inhibition, % at 12.3 µM. 360,000 compounds, 1.1% hits. AID 651610;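 active = mean replicate inhibition score of at least 50 and every replicate individually at or above 50; inconclusive = only one of the two criteria met; inactive = mean below 50 and not all replicates reaching 50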;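 note: 0% = plate neutral controls and 100% = maraviroc near 300 nM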
Statin myotox sup – protects C2C12 myotubes from simvastatin toxicity. rescue of ATP level, % at 7.49 µM. 330,000 compounds, 0.78% hits. ATP luminescence, 48 h; scaled: DMSO 0, geranylgeraniol control 100;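 active = mean ATP rescue above about 67%, or every replicate alone reaching that limit, limit read from the data, passing the limit was not always enough; inconclusive = no clear call, values can overlap the other calls; inactive = mean under the limit and some replicate under it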;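 note: myotubes were challenged with 10 µM simvastatin during compound exposure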
INS-1E GSIS act – primary screen for activators of insulin secretion dependent on glucose, INS-1E cells, GLuc reporter luminescence. INS-1E GLuc reporter insulin secretion, 2-3 h. activation, % at 16.6 µM. 370,000 compounds, 0.61% hits;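 active = lowest replicate activation of at least 40%, so every replicate reaches that level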;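 note: 0% = median of neutral control wells and 100% = median of IBMX positive control wells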
PAX8 inh HTS – PAX8 transcriptional activity inhibition; 360,000 compounds, 1.2% hits; AID 652154; inhibition, % at 12.6 µM; RMG-I TPO-luciferase reporter, SteadyGlo, 24 h;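 active = mean replicate inhibition at least 60% with every replicate also reaching 60%; inconclusive = only one of the two criteria is met; inactive = mean below 60% and not all replicates reaching 60%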;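 note: luciferase light reporting Pax8 driven TPO promoter activity; plate controls were median of neutral control wells for no effect and mitoxantrone controls for full effect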
Starred values were filed as active, the others as inactive; i = inactive; ? = inconclusive; nt = no result given; + = active, no number; [ ] = dose if it differs, or a comment. Shown are actives, neighbours in structure and some others; about 3.1% of the full set was active somewhere.

SMILES | miR-122 sensor | EWS-Fli block | Env fusion inh | Statin myotox sup | INS-1E GSIS act | PAX8 inh HTS
CCOC(=O)c1c(-c2cccs2)csc1NC(=O)CN1CCOCC1 | -4 | nt | nt | 93* | nt | nt
COc1ccc(-c2cn[nH]c2-c2ccc(OC)cc2O)cc1 | nt | -19 | 58* | nt | 3 | -22
Cc1cc(=O)oc(C)c1C(=O)NCCNC(=O)c1c(C)cc(=O)oc1C | -4 | nt | nt | 121* | nt | nt
CC1(C)NC(=O)N(CNc2cc(Cl)ccc2Cl)C1=O | 0 | nt | -19 | 100* | nt | 8
NS(=O)(=O)c1ccc(NC(=O)c2cc(Cl)ccc2Cl)cc1 | 11 | 11 | -5 | 6 | -18 | 20
O=C1/C(=C/c2ccccc2)CCC1C1CCCC1 (stereo not drawn) | 0 | -100 | 3 | -7 | -3 | -38
CCCCCCCC[n+]1cccc2c3ccccc3ccc21 | nt | 46 | 84* | nt | -76 | 82*
CCCCOC(=O)CSc1nc(N)c(C#N)c(-c2ccc(OC)cc2)c1C#N | -4 | nt | 0 | 90* | nt | 16
COc1ccc(NC(=O)Nc2ccc3c(c2)C(=O)N([C@H](C)CO)C[C@@H](C)[C@@H](CN(C)S(=O)(=O)c2cccs2)O3)cc1 | 8[16.7 µM] | 4 | 13[16.7 µM] | nt | -25 | nt
CCOc1ccc(N(CC(=O)Nc2ccc(OC)cc2)S(C)(=O)=O)cc1 | -4 | nt | nt | -8 | nt | nt
CCc1ccc(OCC(=O)NC(NC(=S)Nc2ccccc2C)C(Cl)(Cl)Cl)cc1 (stereo not drawn) | 10 | 22 | nt | nt | nt | 116*
C[C@@H]1CN([C@H](C)CO)C(=O)c2cccc(NC(=O)Nc3ccc(F)cc3)c2O[C@H]1CN(C)Cc1ccc(C(=O)Nc2ccccc2N)cc1 | nt | -15 | nt | nt | 8 | 0
COC(=O)[C@H](Cc1ccccc1)N(Cc1ccccc1)S(=O)(=O)N(Cc1ccccc1)[C@@H](Cc1ccccc1)C(=O)OC | nt | 16 | 80* | -25 | 18 | -5
COc1ccc2c3c(n(C)c2c1)[C@@H](CO)NCC31CCN(C(=O)c2ccccc2)CC1 | nt | -6 | nt | nt | -6 | nt
COc1ccc(Cc2c(-c3ccco3)nc3ccc(Br)cn23)c(C)c1 | -3 | -11 | -12 | 26 | 21 | -2
C[C@@H]1CN([C@H](C)CO)C(=O)c2cc(NC(=O)Nc3ccccc3)ccc2O[C@@H](C)CCCCO[C@@H]1CN(C)CC1CCCCC1 | -15[16.7 µM] | -4 | -10[16.7 µM] | nt | -27 | 97*
COc1ccc(NC(=O)Nc2ccc3c(c2)CC(=O)N([C@H](C)CO)C[C@H](C)[C@H](CN(C)S(=O)(=O)c2c(C)noc2C)O3)cc1 | -2[16.7 µM] | -18 | 47[16.7 µM] | -8 | -17 | 3
CC1CCC(C(C)C)C(OC(=O)Cn2c(-c3ccc(Cl)cc3)[n+](C)c3ccccc32)C1 (stereo not drawn) | -26 | 23 | 68* | nt | 88 | 96*
Cc1ccc2nc(-c3ccc(NC(=O)COC(=O)c4ccco4)cc3)sc2c1 | nt | nt | -126 | nt | 91* | -38
CC(=O)Nc1ccc2c(c1)C(=O)N(C)C[C@H](C)[C@H](CN(C)C(=O)NC(C)C)O2 | nt | nt | nt | nt | 8 | nt
CN1c2ccc(C3=CCCCC3)cc2[C@@H]2[C@@H](CCN2C(=O)Nc2ccccc2F)[C@@H]1CO | -4[16.7 µM] | 9 | nt | 22 | 12 | 23
CN1C(=O)c2cccc3c(S(=O)(=O)NCc4ccco4)ccc1c23 | 56 | nt | nt | 110* | nt | nt
Cc1cc(Cl)ccc1OCCCC(=O)Nc1cc(S(=O)(=O)N2CCOCC2)ccc1N1CCOCC1 | -11 | 11 | 114* | -10 | -5 | 28
C[C@@H]1CN([C@H](C)CO)C(=O)c2cccc(NS(=O)(=O)c3cn(C)cn3)c2O[C@@H]1CN(C)C(=O)NC1CCCCC1 | -6[16.7 µM] | -3 | nt | 48 | 13 | nt
O=C(NC1CCCCC1)C(c1ccc(F)cc1)N(Cc1ccco1)C(=O)Cn1nnc2ccccc21 (stereo not drawn) | 0 | nt | 10 | 47 | nt | nt
CCC(=O)N1CCC1(C)C(=O)Nc1cccc(OC)c1OC (stereo not drawn) | -4 | -1 | 58* | 11 | nt | -13
C[C@H](CO)N1C[C@H](C)[C@H](CN(C)Cc2ccc(C(=O)Nc3ccccc3N)cc2)Oc2ccc(NC(=O)Cn3cnnn3)cc2C1=O | -6[16.7 µM] | -4 | nt | 100* | 5 | nt
C[C@@H]1CCCCO[C@@H](CN(C)Cc2ccc3c(c2)OCO3)[C@H](C)CN([C@@H](C)CO)C(=O)c2cc(NS(=O)(=O)c3ccc(Cl)cc3)ccc2O1 | -9[16.7 µM] | 1 | -16[16.7 µM] | nt | -3 | 1
CO[C@@H]1CN(C)C(=O)c2cc(NC(=O)c3ccccc3)ccc2OC[C@@H](C)N(CC2CC2)C[C@H]1C | -12[16.7 µM] | -1 | 17[16.7 µM] | 9 | -4 | -10

Source: PubChem BioAssay
